Screening data: PubChem BioAssay, National Center for Advancing Translational Sciences (NCATS)
LMNA splice mod – modulators of lamin A splicing; HeLa LMNA splicing GFP/RFP minigene ratio, 48 h; Potency, µM (titrated, usually from 46.1 µM), for inactives: at the highest dose ratio change, negative = inhibition, hits mostly inhibitors; 200,000 tested, 0.01% active; AID 1487; active = well fitted inhibition curve with a large enough effect in the signal ratio, with a control signal flat, not every such curve was filed as active; inconclusive = small, poorly fitted or top-dose-only effect, or effect the other way, or a change in a side signal; the % refers to the signal ratio; note: % is set by controls: 0 for no effect and ±100 for the full control effect
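S3 HeLa stable clones carrying a lamin A-EGFP splicing minigene plus DsRed2 were seeded at 600 cells/well in Opti-MEM with 2% FBS, pin-dosed and incubated 48 h at 37°C. Acumen cytometry (488 nm) gave the GFP/RFP total-intensity ratio.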
HTT cytoprotect – Huntington cell model cytoprotection by ATP luminescence. PC12 HTT-Q103 induced, cytoprotection, ATP luminescence, 40 h. Potency, µM (series often up to 56.4 µM), for inactives: cytoprotection (ATP increase), most hits filed as activators. 230,000 tested, 0.14% active. AID 1471; note: % of control where 0% means no effect; nearly all actives have a fitted effect of over 45% in size
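Huntington model: PC12 line, ecdysone-inducible HTTQ103 exon1–GFP, tebufenozide 100 nM. Test articles in a dose series. Endpoint luminescence from cellular ATP.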
ALDH1A1 inh – ALDH1A1 (human) enzyme inhibition; P00352; Purified ALDH1A1, NADH fluorescence, propionaldehyde substrate; Potency, µM (series often up to 75.3 µM), without a hit: at the highest dose activity, negative = inhibition, actives largely listed as inhibitors; 220,000 tested, 7.3% active; active = well fitted inhibition curve with a large enough effect, not every such curve was filed as active; inconclusive = small, poorly fitted or top-dose-only effect, or another doubt; inactive = no such curve, though single readings can be large or run the other way;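 note: plate controls were no enzyme wells and a reference inhibitor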
Target sequence (P00352 whole entry, looked up): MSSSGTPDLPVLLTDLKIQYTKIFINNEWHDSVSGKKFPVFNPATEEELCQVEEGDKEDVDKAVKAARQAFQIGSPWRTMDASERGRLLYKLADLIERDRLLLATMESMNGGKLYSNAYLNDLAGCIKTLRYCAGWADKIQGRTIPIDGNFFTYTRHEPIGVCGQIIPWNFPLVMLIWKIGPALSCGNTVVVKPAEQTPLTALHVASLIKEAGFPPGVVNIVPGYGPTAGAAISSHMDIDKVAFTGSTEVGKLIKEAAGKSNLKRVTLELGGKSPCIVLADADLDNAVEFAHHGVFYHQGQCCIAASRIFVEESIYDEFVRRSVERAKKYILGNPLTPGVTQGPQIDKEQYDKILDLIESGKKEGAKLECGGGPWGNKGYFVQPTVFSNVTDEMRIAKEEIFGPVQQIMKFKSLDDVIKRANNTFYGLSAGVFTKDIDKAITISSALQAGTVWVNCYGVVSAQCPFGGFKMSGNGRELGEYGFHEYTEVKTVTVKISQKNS
HPGD inh – HPGD (human) dehydrogenase inhibition. purified HPGD, NADH fluorescence kinetic, PGE2 substrate. P15428. Potency, µM, for inactives: at the top dose activity change, negative = inhibition, most hits filed as inhibitors. 150,000 tested, 4.3% active. AID 894; active = well fitted inhibition curve with a large enough effect, not every such curve was filed as active; inconclusive = small, poorly fitted or top-dose-only effect, or another doubt; inactive = no such curve, though single readings can be large or run the other way; note: % is set by controls: 0 for no effect and ±100 for the full control effect
Target sequence (P15428 whole entry, looked up): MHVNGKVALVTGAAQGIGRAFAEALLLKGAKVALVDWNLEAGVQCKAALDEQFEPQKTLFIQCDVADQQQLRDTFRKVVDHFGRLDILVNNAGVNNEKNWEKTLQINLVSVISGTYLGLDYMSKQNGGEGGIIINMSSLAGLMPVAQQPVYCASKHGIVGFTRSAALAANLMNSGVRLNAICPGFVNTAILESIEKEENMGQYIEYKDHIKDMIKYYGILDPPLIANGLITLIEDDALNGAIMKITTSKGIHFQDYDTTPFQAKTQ
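20 nM HPGD preincubated 15 min at room temperature with compound in 50 mM Tris-HCl pH 8, 0.01% Tween 20. Started with 1 mM NAD+ and 30 uM prostaglandin E2; NADH fluorescence (360/450 nm) read 5 times over 30-s intervals, last minus first.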
HTT aggregate – reduces HttQ103-GFP aggregates in PC12 cells; PC12 HttQ103-GFP aggregates, Acumen cytometry, 40 h; Potency, µM (titrated, usually from 46.1 µM), inactives show top-dose activity change, negative = inhibition, usual class: inhibitors; 220,000 tested, 1.1% active; AID 1688; note: % is set by controls: 0 for no effect and ±100 for the full control effect; nearly all actives have a fitted effect of over 60% in size
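Aggregates are detected as GFP objects 1–25 µm with signal 6 STDEV over background in lysates of induced PC12 cells. These carry Huntingtin exon 1 with 103 glutamines fused to GFP under an ecdysone promoter; compounds titrated.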
KinaseGlo FLuc – Kinase-Glo luciferase inhibition (counter-screen) | Kinase-Glo luciferase, ATP luminescence, 8 min | Potency, µM (highest dose often 38.3 µM), for inactives: top-dose activity change, negative = inhibition, actives largely listed as inhibitors | 200,000 tested, 0.28% active | AID 1379; note: % is set by controls: 0 for no effect and ±100 for the full control effect; nearly all actives have a fitted effect of over 60% in size
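Light output from Kinase-Glo luciferase with luciferin and 10 uM ATP in 50 mM imidazole pH 7.2, KCl, MgCl2, Tween 20, BSA; compound pin-delivered, 8-min ambient incubation, then luminescence read.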
An asterisk follows results filed as active; u = inconclusive; x = not tested or not shown; [ ] = remark or other dose. Sampled rows, rich in hits. Any-hit rate of the full collection: about 9%. Unless noted, calls come from the whole dose curve; as a rule, active = well fitted curve in the direction sought with a large enough effect; inconclusive = small, poorly fitted or top-dose-only effect, or another doubt; inactive = no such curve, though single readings can be large; an effect the other way counts as inactive or inconclusive. Potency is the fitted concentration of half-maximal effect.

SMILES	LMNA splice mod	HTT cytoprotect	ALDH1A1 inh	HPGD inh	HTT aggregate	KinaseGlo FLuc
Cn1c(Sc2ccc(Br)cc2)c(C=O)c2ccccc21	u	-60.5%	1.3%	-6.6%	10µM*	-3.7%
CCc1ccccc1NC(=O)c1noc(C(C)C)c1[N+](=O)[O-]	x	-18.7%	-18.5%	x	7.08µM*	x
O=C(NCc1ccco1)C1CCN(C(=O)c2cc3sccc3n2Cc2ccc(F)cc2)CC1	u	-50.5%	4.47µM*	-14.2%	u	1.0%
O=C(CC(SCCO)c1ccc(F)cc1)c1ccco1 (configuration not stated)	u	-29.9%	28.2µM*	-26.7%	30.2%	-19.8%
CC(C)CCNc1nc2c(c(=O)n(Cc3cccc(F)c3)c(=O)n2C)n1C	u	-25.1%	12.6µM*	u	25.1µM*	-0.1%
O=[N+]([O-])c1ccc(N/N=C/c2ccc[nH]2)cc1	u	x	1.6%	14.1µM*	3.8%	u
Cc1ccccc1-c1nn[nH]n1	10.4%	15.6%	-7.6%	-5.1%	28.1%[9.22 µM]	8.0%
COc1ccc(-c2csc(NC(C)=O)n2)cc1OC	4.7%	-9.6%	u	-16.0%	-2.5%	-1.2%
COc1cc(O)oc1C=Nc1ccc(Oc2ccccc2)cc1	2.5%	-28.1%	u	-26.8%	0.3%	-3.8%
CCOc1ccccc1C(=O)OCC(=O)Nc1ccc(OC(F)F)cc1	0.6%	-49.5%	-3.0%	-11.4%	-8.1%	-0.6%
COc1ccc(C(=O)CSc2nc3ccccc3n2CC(=O)NC(C)(C)C)cc1	5.5%	4.6%	2.24µM*	-2.3%	13.3%	0.2%
COC(=O)/C=C1\OC(c2ccccc2)=CC1=O	u	-4.5%[10 µM]	10µM*	20µM*	16.4%	-0.9%
O=C(C1CCCCC1)N1CCc2[nH]c3ccc(F)cc3c2C1	x	-2.5%[10 µM]	x	x	7.5%[9.22 µM]	x
S=c1[nH]nc(COc2ccccc2)n1Cc1ccccc1	u	9.7%[10 µM]	11.2µM*	u	9.9%	-2.6%
Cc1cc[n+](CC(=O)N2CCCc3ccccc32)cc1	5.8%[46 µM]	5.2%	5.7%	x	-0.4%	-0.5%
COc1cccc(CNC(=O)c2nnn(CC(=O)Nc3ccc4c(c3)OCO4)c2N)c1	16.6%[46 µM]	8.3%	3.1%	x	14.3%	1.8%
CO/N=C/c1ccc(Sc2ccc(C)cc2)c([N+](=O)[O-])c1	-3.9%	-2.5%	-5.8%	-11.5%	8.3%	22.3%
N#Cc1ccccc1Sc1ccccc1N	2.1%	7.2%	0.4%	1.2%	15.8%	2.1%
O=C(COC(=O)c1cccs1)Nc1cc(S(=O)(=O)N2CCOCC2)ccc1Cl	u	22.7%	-5.9%	x	6.9%	0.3%
O=C1/C(=C/c2ccc(C(=O)O)cc2)CCC/C1=C\c1ccc(C(=O)O)cc1	19.3%	x	-1.3%	20µM*	u	0.0%
COc1ccc(/C=C/C(=O)c2ccccc2)cc1Cn1nnc2ccccc21	u	-14.0%[1.9 µM]	u	15.8µM*	3.6%	-1.3%
COc1ccccc1N(C(=O)c1ccncc1)c1nc(-c2ccc([N+](=O)[O-])cc2)cs1	u	1.7%[10 µM]	11.2µM*	-16.1%	-6.9%	0.6%
COc1cccc2cc(/C(=N/O)c3ccccc3)oc12	x	4.3%[10 µM]	-6.3%	x	u	1.9%
COc1ccc(Nc2nnc(SCC3CCCCO3)s2)cc1 (configuration not stated)	x	-17.1%	-17.1%	x	-3.6%	1.9%
O=C(CSc1ccncc1)Nc1ccc(S(=O)(=O)Nc2nccs2)cc1	1.9%[46 µM]	-5.7%	10µM*	x	-0.7%	4.6%
SMILES	LMNA splice mod	HTT cytoprotect	ALDH1A1 inh	HPGD inh	HTT aggregate	KinaseGlo FLuc
CN[C@@H]1[C@H](O[C@@H]2O[C@H](C)[C@@](O)(CO)[C@H]2O[C@H]2[C@H](O)[C@H](O)[C@H](N=C(N)N)[C@@H](O)[C@@H]2N=C(N)N)O[C@@H](CO)[C@H](O)[C@H]1O	x	-48.1%	10µM*	-0.2%	x	0.9%[39.9 µM]
O=C(NC1CCCC1)c1ccc2nc[nH]c2c1	-2.8%	-3.3%	2.4%	-25.6%	6.7%	2.2%
CCc1ccc(-c2csc3ncn(CC)c(=O)c23)cc1	4.9%[46 µM]	0.1%[10 µM]	-15.7%	x	-6.1%[9.22 µM]	-1.9%
CCc1n[nH]c(=S)n1/N=C/c1cc(Br)c(OC)cc1OC	u	x	10.7%	7.94µM*	3.2%	1.3%
Cc1ccccc1-c1nc(CN2CCCC2c2ccc(F)cc2)c(C)o1 (configuration not stated)	u	8.7%[10 µM]	-2.0%	x	-4.1%[9.22 µM]	-2.5%
CCOC(=O)c1cc(-c2csc(Nc3c(C)cc(C)cc3C)n2)on1	x	7.4%[10 µM]	14.1µM*	x	-12.0%[9.22 µM]	x
C=CC#CC[N+]1(CC#Cc2ccccc2)CCOCC1	6.5%	x	u	25.1µM*	-18.0%	-0.6%
O=C1OCCN1C(=O)[C@H]1[C@H](c2ccccc2)C(c2cccc(Cl)c2)=NN1c1ccc(Br)cc1	x	-126.5%[40.3 µM]	u	u	x	1.1%[39.9 µM]
Cc1cc(C(=O)CSc2nnnn2C)c(C)n1-c1ccc2c(c1)OCCO2	u	19.0%	u	25.1µM*	-18.4%	-5.5%
CN(Cc1ccccc1)C1CC(=O)N(c2ccc(C(=O)O)cc2)C1=O (configuration not stated)	-13.2%	-20.3%[0.074 µM]	28.2µM*	-6.1%	-4.2%	-0.3%
CCC(C)N(C(=O)c1csnn1)C(C(=O)NCc1ccc(F)cc1)c1ccco1 (configuration not stated)	-4.3%	-14.7%	-7.4%	-12.9%	4.9%	-0.3%
Cc1ccc2[nH]c3c(c2c1)CN(C(=O)CN1CC(C)OC(C)C1)CC3 (configuration not stated)	-2.9%	1.8%	11.2µM*	-8.9%	-14.9%	0.2%
O=[N+]([O-])c1cc(/C=N/N2CCN(Cc3ccccc3)CC2)ccc1Cl	-9.4%[46 µM]	-16.1%	-2.9%	x	-3.0%	-1.4%
O=C(N/N=C/c1cc(Cl)cc([N+](=O)[O-])c1O)c1ccccc1NS(=O)(=O)c1cccs1	x	17.2%[10 µM]	x	x	-6.7%[9.22 µM]	x
Cc1c(Cl)sn(-c2ccc(Cl)cc2)c1=O	x	-13.2%	1.78µM*	x	16.5%[9.22 µM]	-2.3%
O=C(Nc1ccccc1)N(Cc1ccccc1)C1=NCCS1	-2.8%	-11.5%	3.3%	-4.3%	-7.2%	7.9%
O=C(O)c1nc(-c2ccccc2)n(-c2ccccc2)n1	-4.6%	7.4%[10 µM]	1.0%	-4.0%	2.1%	-4.9%
CCOC(=O)CCSCC(=O)N1N=C(c2cccs2)CC1c1ccc(C)cc1 (configuration not stated)	-8.7%	12.2%[10 µM]	u	u	1.8%	3.0%
Cc1cc(C(C)(C)C)cc(S(=O)(=O)Nc2ccc(O)c(C(=O)O)c2)c1C	24.9%	-3.8%	3.98µM*	u	8.8%	-2.9%
Cc1nc2cccc(C(=O)NC3CCCCC3)c2o1	6.6%	-14.6%	u	-12.3%	-11.8%	-0.5%
CN(C)S(=O)(=O)c1cccc(NC(=O)c2ccc(N3CCOCC3)c([N+](=O)[O-])c2)c1	u	-77.5%[10 µM]	17.8µM*	-16.9%	u	0.9%
Cc1cccc(C)c1NC(=O)C(=O)NCCOc1ccc(Cl)cc1	8.5%[0.0737 µM]	-5.0%	2.4%	-0.2%	-4.2%	1.0%
